Results as given in PubChem BioAssay.
Several values for one entry are separate records, joined by “and”; a condition that tells them apart may be missing. Equal entries are not always repeated. Activity calls are given as the source filed them. Unless noted, no stated cut-off is given here; in the data, active means inhibition above about 80%; inactive means the rest.

Key:
[1] = molecular target: 6-phosphogluconate dehydrogenase, decarboxylating (Homo sapiens) (UniProt P52209); assay: inhibition of human phosphogluconate dehydrogenase – biochemical, recombinant enzyme, NADPH absorbance, primary screen (AID 1159550;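 active means at least 20% inhibition of 6-phosphogluconate dehydrogenase activity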); conditions: recombinant 6PGD, NADPH absorbance 341 nm; at 10 µM; stronger effect = higher value
6-phosphogluconate dehydrogenase, decarboxylating (Homo sapiens), sequence (P52209 whole entry, looked up): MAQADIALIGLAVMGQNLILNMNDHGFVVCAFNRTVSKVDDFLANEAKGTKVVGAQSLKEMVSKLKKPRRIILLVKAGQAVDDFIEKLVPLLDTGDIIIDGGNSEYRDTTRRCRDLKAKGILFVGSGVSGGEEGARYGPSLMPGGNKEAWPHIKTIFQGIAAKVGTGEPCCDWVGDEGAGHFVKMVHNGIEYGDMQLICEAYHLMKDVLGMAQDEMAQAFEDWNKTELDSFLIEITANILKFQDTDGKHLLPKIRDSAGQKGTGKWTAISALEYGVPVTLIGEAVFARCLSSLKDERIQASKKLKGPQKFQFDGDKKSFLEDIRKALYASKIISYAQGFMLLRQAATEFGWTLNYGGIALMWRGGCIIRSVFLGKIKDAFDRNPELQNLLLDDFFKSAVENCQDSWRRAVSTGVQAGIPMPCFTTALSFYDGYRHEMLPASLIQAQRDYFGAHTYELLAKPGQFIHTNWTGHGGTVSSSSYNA

[2] = viability loss with induced miR-34 in A549 – imaging, A549 dox-inducible miR-34, nuclei and caspase counts, primary screen (AID 1347080;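 active means compounds whose cell count with miR-34 switched on is under 0.7 times the count with it off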); conditions: A549 miR-34 inducible, Hoechst nuclei count, 48 h
[3] = galactose survival enhancers in mitochondrial complex I cybrids – cell-based, galactose medium, ATP luminescence, primary screen (AID 1645843;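 active means z-score of at least 1.8 in each of two replicates, scored against plate mean and spread of sample wells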;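 further: positive z means more ATP and so rescue of galactose-driven cybrid death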); conditions: complex I mutant cybrid cells, 72 h, stronger effect = higher value
[4] = growth inhibition, single agent or in combination, cell-based, chromothripsis tumors, cisplatin or BGB combos (AID 1671449); conditions: LFS_MB_P medulloblastoma cells;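 further: cells exposed for 96 hours; 0% = vehicle DMSO and 100% = killing by high DMSO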
[5] = growth inhibition, single agent and combos, cell-based, chromothripsis tumors, cisplatin or BGB combos (AID 1671450); conditions: HDN33 neuroblastoma cells, stronger effect = higher value;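 further: cells exposed to compound for four days; 0% = vehicle DMSO and 100% = cell killing by high DMSO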
[6] = growth inhibition, single agents and combos, ICB984, cell-based, cisplatin or BGB combos, synergistic combos for chromothripsis tumors (AID 1671451; call rule not given here;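 further: cells exposed for 96 hours before readout; 0% = vehicle DMSO and 100% = killing by high DMSO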); conditions: ICB984 medulloblastoma cells, drug combinations, stronger effect = higher value
[7] = growth inhibition, single agents and combos, LFS_MB_1R, cell-based, cisplatin or BGB combos, synergistic combos for chromothripsis tumors (AID 1671452); conditions: LFS_MB_1R medulloblastoma cells, stronger effect = higher value;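 further: cells exposed for 96 hours before readout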
[8] = growth inhibition, single agents and combos, HTB85, cell-based, BGB or cisplatin IC20 combos, synergistic combos for chromothripsis tumors (AID 1671453); conditions: HTB85 osteosarcoma cells, drug combinations, stronger effect = higher value;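 further: cells exposed for 96 hours before readout; 0% = vehicle DMSO and 100% = high DMSO killing control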
[9] = growth inhibition, single agents and combos, CRL2098, cell-based, BGB or cisplatin IC20 combos, synergistic combos for chromothripsis tumors (AID 1671454); conditions: CRL2098 osteosarcoma cells, drug combinations, stronger effect = higher value;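 further: cells exposed for 96 h before readout; 0% = vehicle DMSO and 100% = killing by high DMSO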
[10] = growth inhibition, single agents and combos, HD-MB03, cell-based, BGB or cisplatin IC20 combos, synergistic combos for chromothripsis tumors (AID 1671455; in the data active means inhibition above about 83%;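 further: 0% = vehicle DMSO and 100% = high DMSO as cytotoxic control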); conditions: HD-MB03 medulloblastoma cells, stronger effect = higher value
[11] = growth inhibition, single agents and combos, UWB1.289, cell-based, BGB or cisplatin combos, synergistic combos for chromothripsis tumors (AID 1671456); conditions: UWB1.289 ovarian carcinoma cells, stronger effect = higher value;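 further: cells exposed to compound for four days; 0% = vehicle DMSO and 100% = killing by high DMSO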
[12] = growth inhibition, single agents and combos, LFS_MB_2R, cell-based, cisplatin combos, synergistic combos for chromothripsis tumors (AID 1671457); conditions: LFS_MB_2R medulloblastoma cells, stronger effect = higher value;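 further: cells exposed to compound for four days before readout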
[13] = growth inhibition, MDA-MB-436, cell-based, BGB or cisplatin combos, synergistic combos for chromothripsis tumors (AID 1671458; call rule not given here;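 further: cells exposed for 96 hours; 0% = vehicle DMSO and 100% = killing by high DMSO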); conditions: MDA-MB-436 breast carcinoma growth inhibition, drug combinations, stronger effect = higher value
[14] = UWB1.289_BRCA1 ovarian cancer growth, cell-based, BGB or cisplatin combinations (AID 1671459); conditions: UWB1.289 BRCA1 ovarian carcinoma, drug combinations, stronger effect = higher value
[15] = drug combination toxicity in non-malignant astrocytes – cell-based, BGB or cisplatin IC20 combos, cytotoxicity control for chromothriptic childhood tumor combination screen (AID 1671460); conditions: Human astrocytes, viability inhibition, drug combinations, at 0.5 µM, stronger effect = higher value;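 further: cells exposed to compounds for 96 hours before viability readout; 0% = vehicle and 100% = killing control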
[16] = BT084 cell growth, single and combined drugs, ICGC_MB145, cisplatin and BGB IC40 combos (AID 1671461); conditions: BT084 medulloblastoma cells, drug combinations, stronger effect = higher value;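 further: cells exposed to drugs for 96 hours; 0% = vehicle DMSO and 100% = high DMSO full killing control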
[17] = RCMB18 cell growth, single agent and combined, cisplatin and BGB IC40 combos (AID 1671462); conditions: RCMB18 medulloblastoma cells, stronger effect = higher value;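 further: cells exposed to compound for four days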
[18] = CRL1545 cell growth, single agent and combined, cisplatin and BGB IC20 combos (AID 1671464); conditions: CRL1545 osteosarcoma cells, stronger effect = higher value;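 further: cells exposed to compound for 96 hours before readout; 0% = vehicle DMSO and 100% = high DMSO killing control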
[19] = measured here: combination with BGB IC40, at 0.05 µM
[20] = measured here: with BGB IC20 combination, at 0.5 µM
[21] = measured here: with cisplatin IC20 combination, at 0.5 µM
[22] = measured here: combination with cisplatin, at 0.5 µM
[23] = measured here: combination with cisplatin, at 5 µM

Question: Which inhibition [1] does the source give for `COc1cc(C2c3cc4c(cc3C(OC3OC5COC(C)OC5C(O)C3O)C3COC(=O)C23)OCO4)cc(OC)c1O` (centres undefined) here?
Answer: Its inhibition is -3.12% (inactive).

Question: And the fold change ([2]; stronger effect = lower value, cell number ratio, induced over uninduced)?
Answer: The fold change was 0.803 (inactive).

Question: And the fold change ([2]; measured here: relative caspase fold change +Dox/-Dox)?
Answer: The fold change was 1.95.

Question: And the cell count ([2]; measured here: total cells with miR-34 induction, stronger effect = lower value)?
Answer: Its cell count is 3290.

Question: What about the cell count ([2]; measured here: total cells without miR-34 induction) of the same molecule?
Answer: The cell count was 4090.

Question: What about the z-score [3] of the same molecule?
Answer: Its z-score is -1.39 (inactive).

Question: What about the inhibition ([4]; at 0.5 µM, stronger effect = higher value) of the same molecule?
Answer: Its inhibition is -32.6% (inactive) and -17.8% (inactive).

Question: And the inhibition ([4]; measured here: combination with BGB IC20, at 0.005 µM)?
Answer: The inhibition was -28.8% and 2.01%.

Question: What about the inhibition ([4]; measured here: combination with BGB IC40, at 0.005 µM) of the same molecule?
Answer: The inhibition was -24.3% and 13.4%.

Question: What about the inhibition [4, 19] of the same molecule?
Answer: Its inhibition is -29.9% and -0.69%.

Question: What about the inhibition ([4]; measured here: combination with cisplatin, at 0.5 µM, stronger effect = higher value) of the same molecule?
Answer: Its inhibition is -45.5% and -45.4%.

Question: What about the inhibition ([4]; measured here: combination with cisplatin, at 5 µM, stronger effect = higher value) of the same molecule?
Answer: The inhibition was -34.4% and -6.98%.

Question: What about the inhibition ([5]; BGB combo, at 5 µM) of the same molecule?
Answer: Its inhibition is 47.6% and 64.8%.

Question: What about the inhibition ([5]; at 0.5 µM) of the same molecule?
Answer: The inhibition was 15.7% (inactive) and 26.2% (inactive).

Question: What about the inhibition ([5]; cisplatin combo, at 5 µM) of the same molecule?
Answer: The inhibition was 44.6% and 49%.

Question: And the inhibition [5, 20]?
Answer: Its inhibition is 15.9% and 28.5%.

Question: And the inhibition [5, 21]?
Answer: Its inhibition is -1.85% and 5.29%.

Question: What about the inhibition ([5]; single agent, at 5 µM) of the same molecule?
Answer: The inhibition was 68.9% and 70.5%.

Question: And the inhibition ([6]; BGB IC20 combo, at 0.005 µM)?
Answer: The inhibition was -20.6% and 5.1%.

Question: What about the inhibition ([6]; BGB IC40 combo, at 0.005 µM) of the same molecule?
Answer: The inhibition was -32.2% and -0.661%.

Question: What about the inhibition ([6]; BGB IC40 combo, at 0.05 µM) of the same molecule?
Answer: Its inhibition is -74.4% and -28.1%.

Question: And the inhibition ([6]; at 0.5 µM)?
Answer: The inhibition was -29.8% (inactive) and -8.32% (inactive).

Question: And the inhibition ([6]; cisplatin combo, at 0.05 µM)?
Answer: Its inhibition is -80.7% and -31.6%.

Question: What about the inhibition ([6]; cisplatin combo, at 0.5 µM) of the same molecule?
Answer: The inhibition was -45.1% and -7.65%.

Question: And the inhibition ([6]; cisplatin combo, at 5 µM)?
Answer: Its inhibition is -73.3% and -20.4%.

Question: And the inhibition ([6]; measured here: 5 uM single agent, at 5 µM)?
Answer: The inhibition was -13% and -19.7%.

Question: What about the inhibition ([7]; at 0.5 µM) of the same molecule?
Answer: The inhibition was -24.1% (inactive) and -15.7% (inactive).

Question: What about the inhibition [7, 19] of the same molecule?
Answer: Its inhibition is -34.7% and -15.9%.

Question: And the inhibition [7, 22]?
Answer: The inhibition was -23.9% and -48.9%.

Question: And the inhibition [7, 23]?
Answer: Its inhibition is -59.7% and -24.4%.

Question: What about the inhibition ([8]; at 0.5 µM) of the same molecule?
Answer: The inhibition was 3.37% (inactive) and 12.3% (inactive).

Question: What about the inhibition ([8]; measured here: with BGB IC20, at 0.5 µM) of the same molecule?
Answer: Its inhibition is -1.07% and 17.8%.

Question: What about the inhibition ([8]; measured here: with BGB IC20, at 5 µM) of the same molecule?
Answer: Its inhibition is 84.3% and 86%.

Question: And the inhibition ([8]; measured here: with cisplatin IC20, at 0.5 µM)?
Answer: Its inhibition is -5.76% and 1.07%.

Question: And the inhibition ([8]; measured here: with cisplatin IC20, at 5 µM)?
Answer: The inhibition was 76.7% and 87%.

Question: And the inhibition ([8]; single agent, at 5 µM)?
Answer: The inhibition was 84.8% and 89.6%.

Question: What about the inhibition ([9]; at 0.5 µM) of the same molecule?
Answer: The inhibition was -81.8% (inactive) and -42.5% (inactive).

Question: And the inhibition ([9]; measured here: combination with BGB at IC20, at 0.5 µM)?
Answer: The inhibition was -58% and -65.7%.

Question: And the inhibition ([9]; measured here: combination with cisplatin at IC20, at 0.5 µM)?
Answer: Its inhibition is -127% and -42.7%.

Question: And the inhibition ([10]; at 0.5 µM)?
Answer: The inhibition was 58.9% (inactive) and 63.9% (inactive).

Question: And the inhibition ([10]; measured here: combo with BGB at IC20, at 0.5 µM)?
Answer: Its inhibition is 56.6% and 69.3%.

Question: And the inhibition ([10]; measured here: combo with cisplatin at IC20, at 0.5 µM)?
Answer: Its inhibition is 64.2% and 61.2%.

Question: What about the inhibition ([11]; at 0.5 µM) of the same molecule?
Answer: Its inhibition is -3.51% (inactive) and 0.59% (inactive).

Question: What about the inhibition ([11]; measured here: inhibition with BGB combination, at 0.05 µM) of the same molecule?
Answer: The inhibition was 2.23% and -16.8%.

Question: What about the inhibition ([11]; measured here: inhibition with cisplatin combination, at 0.05 µM) of the same molecule?
Answer: The inhibition was -32.6% and -11.7%.

Question: And the inhibition ([12]; at 0.5 µM)?
Answer: Its inhibition is -20.7% (inactive) and -2.13% (inactive).

Question: And the inhibition [12, 22]?
Answer: Its inhibition is -26.1% and 1.95%.

Question: And the inhibition [12, 23]?
Answer: The inhibition was -15.5% and -45.8%.

Question: And the inhibition ([13]; at 0.5 µM)?
Answer: The inhibition was 19.1% (inactive) and 27.8% (inactive).

Question: And the inhibition ([13]; measured here: BGB combination, at 0.5 µM)?
Answer: Its inhibition is 8.19% and 23.7%.

Question: What about the inhibition ([13]; measured here: BGB combination, at 5 µM) of the same molecule?
Answer: Its inhibition is 34% and 51.6%.

Question: What about the inhibition ([13]; measured here: cisplatin combination, at 0.5 µM) of the same molecule?
Answer: The inhibition was 17.4% and 18.9%.

Question: And the inhibition ([13]; measured here: cisplatin combination, at 5 µM)?
Answer: Its inhibition is 53.5% and 66.5%.

Question: What about the inhibition ([14]; BGB combination, concentration series, at 5 µM) of the same molecule?
Answer: The inhibition was 13% and 11.6%.

Question: And the inhibition ([14]; at 0.5 µM)?
Answer: Its inhibition is -8.08% (inactive) and 2.75% (inactive).

Question: What about the inhibition ([14]; cisplatin combination, concentration series, at 5 µM) of the same molecule?
Answer: Its inhibition is -5.18% and 30.7%.

Question: And the inhibition [15]?
Answer: The inhibition was 37.7% (inactive) and 21.4% (inactive).

Question: And the inhibition ([15]; measured here: combo with BGB IC20)?
Answer: The inhibition was 41.3% and 27.7%.

Question: And the inhibition ([15]; measured here: combo with cisplatin IC20)?
Answer: Its inhibition is 11.1% and -19.1%.

Question: And the inhibition ([16]; at 0.5 µM)?
Answer: The inhibition was -29.6% (inactive) and -14.9% (inactive).

Question: And the inhibition ([16]; cisplatin combination, at 0.5 µM)?
Answer: The inhibition was -28.5% and -4.54%.

Question: What about the inhibition ([16]; cisplatin combination, at 5 µM) of the same molecule?
Answer: Its inhibition is 10.8% and 15.8%.

Question: And the inhibition ([16]; measured here: BGB IC40 combination 0.05 uM, at 0.05 µM)?
Answer: The inhibition was 35.1% and 9.21%.

Question: What about the inhibition ([16]; single agent, at 5 µM) of the same molecule?
Answer: Its inhibition is -17.9% and 3.25%.

Question: What about the inhibition ([17]; at 0.5 µM) of the same molecule?
Answer: The inhibition was -14.2% (inactive) and -26.4% (inactive).

Question: What about the inhibition ([17]; cisplatin combo, at 5 µM) of the same molecule?
Answer: Its inhibition is -20.2% and -20.5%.

Question: What about the inhibition ([17]; measured here: BGB IC40 combination, at 0.05 µM) of the same molecule?
Answer: The inhibition was -25.5% and -24.7%.

Question: What about the inhibition [17, 22] of the same molecule?
Answer: The inhibition was -16.3% and -39.4%.

Question: What about the inhibition ([17]; single agent, at 5 µM) of the same molecule?
Answer: The inhibition was -18.8% and -0.235%.

Question: And the inhibition ([18]; at 0.5 µM)?
Answer: The inhibition was 27.6% (inactive) and 42.6% (inactive).

Question: What about the inhibition [18, 20] of the same molecule?
Answer: The inhibition was 19.9% and 59.6%.

Question: What about the inhibition [18, 21] of the same molecule?
Answer: Its inhibition is 30.4% and 32.6%.

Question: What about the inhibition ([18]; single agent, at 0.05 µM) of the same molecule?
Answer: The inhibition was -27% and -16.2%.

Question: And the inhibition ([18]; single agent, at 5 µM)?
Answer: The inhibition was 72.5% and 78.1%.
